Screening data (PubChem BioAssay)
The sample as a whole holds a higher share of hits than the screen did.
TTR transcr act: activators of transthyretin transcription; hit rate 1.3% among 92,000; SH-SY5Y TTR promoter Gaussia luciferase, luminescence; 100% = recombinant luciferase protein wells; activation, % at 16.7 µM; AID 1117267;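 active means activation above the mean of all tested compounds plus 3 SD, cut at about 9.5% in these data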;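 further: cells exposed to compounds for one day before reading; 0% = median of all test compound wells on the plate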
HuH7 TTR inh: counter-screen for TTR activators: TTR transcription inhibitors in HuH7 cells; shares compounds with TTR transcr act; AID 1117279; hit rate 4% among 1,100; inhibition, % at 16.7 µM; HuH7 TTR promoter-Gaussia luciferase reporter, luminescence;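 active means average inhibition above the solvent-only control wells' mean plus 3 SD, cut at about 15% in these data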;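 further: 0% = cells with DMSO only and 100% = cells with inhibitor control FD; inhibitors lower well luminescence so higher value means more inhibition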
TTR act confirm: human TTR transcription activation, confirmation | shares compounds with TTR transcr act | SHSY5Y TTR promoter Gaussia luciferase, luminescence; 100% = purified Lucia enzyme wells, no cells | activation, % at 16.7 µM | 1,100 tested, under 10 active | AID 1117280;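 active means mean activation above a set limit taken from the earlier primary screen, cut at about 11% in these data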;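 further: 0% = DMSO-treated cells and 100% = recombinant Lucia luciferase without cells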
* = called active by the depositor.

Screening COP(=O)(CC(=O)O)C(CC(C)C)NC(=O)OCc1ccccc1 (stereo not given) returned TTR transcr act 0.1.
For CCOC(=O)c1cc(-c2ccccc2)n(CC(=O)NC(C)(C)C)c1C the results were TTR transcr act 1.0.
Screening Cc1ccc(/C=N/n2c(-c3ccncc3)n[nH]c2=S)cc1 returned TTR transcr act 1.0.
For COc1ccc(C(C)(NC(C)=O)c2nc(-c3cccc(C(=O)O)c3)cs2)cc1 (stereo not given) the results were TTR transcr act 10.0*, HuH7 TTR inh -19.9 and TTR act confirm 0.0.
For CCOc1ccc2nc(SCc3cccc(C)c3)nc(C)c2c1 the results were TTR transcr act 0.8.
For CC1(C(=O)NCc2ccccc2)CCC(=O)N1CC(F)(F)F (stereo not given) the results were TTR transcr act 1.6.
`CC(=O)c1ccc(CC2SC(N)=NC2=O)cc1` (stereo not given) gave TTR transcr act 2.5.
CCCCNC(=O)COCc1cc(-c2ccc3c(c2)OCO3)on1 was read as TTR transcr act -1.1.
For CCc1ccccc1NC(=O)NNC(=O)CCc1ccc(OC)cc1 the results were TTR transcr act 12.9*, HuH7 TTR inh -24.9 and TTR act confirm 2.0.
`Cn1nnnc1SCc1nc2ccccc2[nH]1` gave TTR transcr act -0.8.
CCN1C(=O)[C@H]2[C@H]3CN=C(SCC(=O)c4ccccc4)N3[C@@](C)(C(=O)OC)[C@H]2C1=O was read as TTR transcr act 13.5*, HuH7 TTR inh -3.0 and TTR act confirm -0.1.
Screening O=C(c1cc(N2CCOCC2)c(F)cc1[N+](=O)[O-])N1CCOCC1 returned TTR transcr act -0.1.
For O=C(/C=C/c1ccccc1)CCN1CCCCC1 the results were TTR transcr act -4.4.
`C[C@H](CO)N1C[C@H](C)[C@@H](CN(C)S(=O)(=O)c2ccc3ccccc3c2)OCc2cn(nn2)CCCC1=O` gave TTR transcr act 0.3.
Screening Cc1ccc(CN2CCCCC(NC(=O)c3ccc(-c4ccccc4)cc3)C2=O)cc1 (stereo not given) returned TTR transcr act -2.2.
CN(C)CCN(C)C1CN(Cc2ccccc2)S(=O)(=O)C1 (stereo not given) was read as TTR transcr act 1.0.
For CSc1ccccc1C(=O)Nc1cccc(N(C)S(C)(=O)=O)c1 the results were TTR transcr act 0.5.
Screening CC(Cc1ccccc1)N(C)C(=O)CN1C(=O)c2ccccc2C1=O (stereo not given) returned TTR transcr act -0.3.
For CCc1noc(C)c1C(=O)Nc1cccc2ncccc12 the results were TTR transcr act 3.4.
`CCc1nc2ccc(C(=O)NCc3cccs3)cn2c1N(CC)CCN(C)C` gave TTR transcr act -2.0.
`COc1ccc(/C=N/Nc2ccccc2)cc1Cn1nc(C)c([N+](=O)[O-])c1C` gave TTR transcr act 12.9*, HuH7 TTR inh -16.2 and TTR act confirm -0.3.
For Clc1cc(Cl)cc(CNC2CCC23CCCCC3)c1 (stereo not given) the results were TTR transcr act 1.1.
CC(=O)c1ccc(NC(=S)N2CCCCCC2)cc1 was read as TTR transcr act 0.6.
Screening CCN1CCN(c2nc3ccccc3nc2NS(=O)(=O)c2ccc(NC(C)=O)cc2)CC1 returned TTR transcr act 12.4*, HuH7 TTR inh -8.7 and TTR act confirm 0.2.
CC(C)CC1(C)NC(=O)N(CC(=O)Nc2ccc3c(c2)CCC3)C1=O (stereo not given) was read as TTR transcr act 11.1*, HuH7 TTR inh -25.9 and TTR act confirm 0.7.
For CC(C)C[C@H]1CNC(=S)N1C[C@H]1CCCN1C[C@H](CC(C)C)N1C[C@H](Cc2ccc(O)cc2)N(CC2CCCCCC2)C1=S the results were TTR transcr act 24.9*, HuH7 TTR inh 8.9 and TTR act confirm -0.9.
For Cn1c(=O)c(=O)n(C)c2cc(S(=O)(=O)CCC(=O)Nc3c(F)c(F)c(F)c(F)c3F)ccc21 the results were TTR transcr act 2.1.
CCC(c1nnnn1Cc1ccco1)N(Cc1ccccc1OC)Cc1cc2cc(C)ccc2[nH]c1=O (stereo not given) was read as TTR transcr act 6.6.
Screening NC(=O)c1sc2nc(-c3ccco3)ccc2c1N returned TTR transcr act 10.3*, HuH7 TTR inh 4.3 and TTR act confirm 0.0.
For Cc1cc(C)n(CC(O)COc2cccc(OCC(O)Cn3nc(C)cc3C)c2)n1 (stereo not given) the results were TTR transcr act -4.2.
`Cc1cc(C)cc(N2C(=O)C3CCCN3C2=S)c1` (stereo not given) gave TTR transcr act 0.5.
O=C(NC1CCCCC1)c1ccc(CS(=O)Cc2ccccc2Cl)o1 (stereo not given) was read as TTR transcr act 1.3.
For CCOC(=O)C1=C(c2ccccc2)NC(SCC)=C(C#N)C1c1cccnc1 (stereo not given) the results were TTR transcr act 6.0.
`O=C(c1ccc(C(F)(F)F)cc1)N1CCC(=O)N([C@H](COCc2ccc(C(F)(F)F)cc2)Cc2ccccc2)CC1` gave TTR transcr act -1.3.
For Cc1cc(NC(=O)CCOc2ccc(F)cc2)no1 the results were TTR transcr act 3.5.
CCN(CC)CCCNC(=O)C1(N[C@@H](Cc2c[nH]c3ccccc23)C(=O)NCC(OC)OC)CCCCC1 was read as TTR transcr act 0.4.
CC(C)[C@@H]1NC(=O)[C@@H]2CSCCS(=O)(=O)N2C1=O was read as TTR transcr act 5.0.
Screening O=C(NC1CCCCCC1)c1cccc(S(=O)(=O)N2CCOCC2)c1 returned TTR transcr act 3.3.
`CCC[C@H]1[C@@H](NCc2cccs2)CC[C@@]23CCCN2C(=O)CCC[C@@H]13` gave TTR transcr act 1.9.
`CCOC(=O)N1CCC(NC(=O)c2cc(C(=O)Nc3cccc(C(F)(F)F)c3)ccc2CO)CC1` gave TTR transcr act -1.7.
CCOC(=O)Cc1csc(NC(=O)c2c(O)c3c(n(CC(C)C)c2=O)CCCC3)n1 was read as TTR transcr act -1.1.
Screening N#CCC(C(=O)c1cccnc1)c1ccccc1 (stereo not given) returned TTR transcr act -0.2.
`COc1ccc(-c2noc(CCC(=O)Nc3nc4ccccc4s3)n2)cc1` gave TTR transcr act 6.1.
For CNC(=S)N(CCCN(C)C)Cc1cc2cc3c(cc2[nH]c1=O)OCCO3 the results were TTR transcr act -0.1.
`CSCCC(NC(=O)C1CCC(C)CC1)C(=O)O` (stereo not given) gave TTR transcr act 57.5*, HuH7 TTR inh 7.0 and TTR act confirm 2.9.
`O=C(CSc1oc(-c2ccco2)nc1S(=O)(=O)c1ccccc1)NCC1CCCO1` (stereo not given) gave TTR transcr act 11.7*, HuH7 TTR inh -6.9 and TTR act confirm -0.1.
Screening Cc1cc(OCc2cc3c(cc2Cl)OCO3)c2c(C)cc(=O)oc2c1 returned TTR transcr act 11.3*, HuH7 TTR inh -17.2 and TTR act confirm 1.0.
`CC(C)CCCCCCCCc1cccc(O)c1C(=O)O` gave TTR transcr act -0.7.
O=C(NCC(O)c1ccc([N+](=O)[O-])cc1)c1cccc(S(=O)(=O)N2CCCC2)c1 (stereo not given) was read as TTR transcr act 0.2.
